Most compounds without a hit are left out; they make up all but 4.7% or so of the library.
UBC9 SUMO inh: blocks human SUMOylation mediated by UBC9; P63279; HTRF SUMOylation assay, SAE1/SAE2 + UBC9, in vitro; inhibition, % at 35 µM; 290,000 tested, 0.36% active; in the data active = inhibition above about 50%, passing the limit was not always enough; inconclusive = no clear call, values can overlap the other calls
Efflux pump inh: antifungal efflux pump inhibition, Nile Red retention. S. cerevisiae Candida pump triplex. inhibition, % at 10 µM. 330,000 tested, 0.44% active. AID 485275;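 active = plate passing quality check with inhibition over a set limit, or well fluorescence over plate mean plus 4 SD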;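 also: Nile Red retained in pooled yeast measured as flow cytometry median fluorescence; 0% = buffer negative control and 100% = Enniatin B positive control; higher means more Nile Red kept so more efflux inhibition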
eIF4H inh: inhibitors of RNA binding by human eIF4H | Q15056 | eIF4H fluorescence polarization binding assay | inhibition, % at 35 µM | 290,000 tested, 0.94% active;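 also: calls also rest on retests at 20 µM and on dose response follow-up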
ALR H2O2 inh: blocks human ALR sulfhydryl oxidase activity. P55789. purified ALR, DTT oxidation, H2O2 HRP-luminol luminescence. inhibition, % (test concentration not listed). 290,000 tested, 3.8% active. AID 485317;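 active = mean replicate inhibition above about 79%, with every replicate also reaching it, limit read from the data; inconclusive = only one of the two criteria met; inactive = mean below limit and not every replicate reaching it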
PABP FP inh: blocks human PABP binding to poly(A) RNA; inhibition, % at 35 µM; fluorescence polarization; 290,000 tested, 1% active;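 also: calls also rest on retests at 20 µM and on dose response follow-up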
Target sequence (P11940 whole entry, looked up): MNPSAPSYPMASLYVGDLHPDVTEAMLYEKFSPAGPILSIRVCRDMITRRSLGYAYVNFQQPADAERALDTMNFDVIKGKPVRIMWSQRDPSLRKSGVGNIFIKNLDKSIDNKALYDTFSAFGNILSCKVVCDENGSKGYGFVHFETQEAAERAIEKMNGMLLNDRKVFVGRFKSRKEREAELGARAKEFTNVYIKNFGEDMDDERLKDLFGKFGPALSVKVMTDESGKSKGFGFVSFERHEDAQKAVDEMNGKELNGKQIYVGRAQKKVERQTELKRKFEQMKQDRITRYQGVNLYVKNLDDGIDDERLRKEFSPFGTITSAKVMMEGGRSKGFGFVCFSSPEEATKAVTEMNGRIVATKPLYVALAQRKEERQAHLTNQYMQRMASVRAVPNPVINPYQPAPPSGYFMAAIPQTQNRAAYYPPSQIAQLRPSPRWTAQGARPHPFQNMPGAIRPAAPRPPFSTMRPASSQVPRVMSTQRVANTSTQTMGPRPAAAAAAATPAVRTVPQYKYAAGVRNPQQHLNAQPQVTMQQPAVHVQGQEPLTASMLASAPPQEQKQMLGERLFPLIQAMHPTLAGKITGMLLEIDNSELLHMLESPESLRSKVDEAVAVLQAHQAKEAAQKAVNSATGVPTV
PABP1 MLLE inh: blocks PAM2 peptide binding to the PABP1 MLLE domain; P11940; GST-MLLE / FITC-PAM2 fluorescence polarization; inhibition, % at 20 µM; 360,000 tested, 0.36% active; AID 588489; in the data active = inhibition above about 35%, passing the limit was not always enough;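 also: plate controls were DMSO wells with GST-MLLE for no effect and wells lacking GST-MLLE protein for full effect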
* = called active by the depositor; ? = inconclusive; . = not tested or not shown. Unless noted, no rule for the calls is given here.

SMILES	UBC9 SUMO inh	Efflux pump inh	eIF4H inh	ALR H2O2 inh	PABP FP inh	PABP1 MLLE inh
NS(=O)(=O)c1ccc(N/N=C/c2ccc(C(=O)O)cc2)c([N+](=O)[O-])c1	10	0	-6	-5	-5	15
COC(=O)c1ccc(CSc2n[nH]c(=S)s2)o1	9	0	-11	92*	10	-44
Cc1ccc2nc(N3CCN(c4ccccc4F)CC3)c(C=O)c(=O)n2c1	10	0	58	26	21*	17
Cc1ccc(NC(=O)Nc2ccc3c(c2)nnn3C)cc1C	4	0	-9	-1	1	7
CCOC(=O)/C(C#N)=C/c1ccc(OC(=O)c2ccccn2)cc1	-4	0	1	98*	-3	-5
O=C(OCc1nnc(-c2ccc([N+](=O)[O-])cc2)o1)c1ccc(F)c(S(=O)(=O)N2CCOCC2)c1	.	.	.	.	.	2
Oc1ccc(C23CCCC2C2(CCCC2)c2ccc(O)cc2O3)c(O)c1 (stereo unspecified)	.	0	.	90*	.	4
COc1ccc(NC(C)=O)cc1S(=O)(=O)N1CC=C(c2ccccc2)CC1	.	0	.	-4	.	1
O=c1c([N+](=O)[O-])cccn1Cc1cccc(Cl)c1	6	0	-7	9	9	-10
CC(=C/c1ccccc1)/C=N/n1c(-c2ccncc2)n[nH]c1=S	8	0	1	14	-13	-6
COC(=O)/C=C/C(=O)Nc1cccnc1	-8	0	6	95*	-11	-8
CC(=O)Nc1ccc(N2C(=O)CSC2c2ccccc2[N+](=O)[O-])cc1 (stereo unspecified)	14	0	-5	98*	-23	8
COc1cccc(/C=N/NC(=O)c2ccoc2C)c1	19	0	0	1	9	-8
Cc1cc(C)c(NC(N)=S)c(C)c1	-8	0	-6	-3	-1	-122
O=C(NC(=S)N1CCCCCC1)c1ccccc1Cl	-8	0	-4	.	-6	44*
CC(=O)N1CCc2cc(S(=O)(=O)CCC(=O)Nc3ccc(Cl)cc3F)ccc21	30	0	30	45	17	35
O=C1C(Nc2cccc(O)c2)=C(N2CCCCC2)C(=O)c2ccccc21	-3	0	6	10	16	49*
CC(C)Cn1c(N)c(C(=O)COC(=O)c2ccc(Br)cc2)c(=O)n(C)c1=O	.	0	.	2	.	2
CCN(CC)CCn1c(NCc2cc(OC)ccc2OC)nc2ccccc21	0	0	6	.	23	1
CCc1ccc(OS(=O)(=O)c2cn(C)c(=O)n(C)c2=O)cc1	-1	0	-5	-8	-3	41*
COC(=O)/C=C/C(=O)Nc1ccc(O)c(Cl)c1	13	0	7	100*	-2	-3
COCCCNc1ccn2nc(-c3ccc(OCc4ccccc4)cc3)cc2n1	.	.	.	.	.	-23
CN(C)C(CNC(=O)c1cc(S(=O)(=O)N(C)c2ccc(F)cc2)ccc1Cl)c1cccs1 (stereo unspecified)	.	.	.	.	.	-1
CN(C)CCn1c2c(c(SCC(=O)Nc3nccs3)nc1=O)CCCC2	.	0	.	96*	.	1
Cc1ccc(S(=O)(=O)NCc2ccc(C(=O)N3CCN(c4ccc([N+](=O)[O-])cc4)CC3)cc2)cc1	3	0	-10	-2	8	1
SMILES	UBC9 SUMO inh	Efflux pump inh	eIF4H inh	ALR H2O2 inh	PABP FP inh	PABP1 MLLE inh
Cc1cc(=O)[nH]c(N/N=C/c2ccccc2Cl)n1	9	0	7	-16	15	-10
COCCN1C(=O)Cc2c1nc(N)c1c(N)nc(N3CCN(c4ccc(F)cc4)CC3)c(C#N)c21	93*	0	26	-6	-1	-35
Brc1ccc2nc(-c3cccs3)c(NCC3CCCO3)n2c1 (stereo unspecified)	17	0	?	98*	?	14
CCOc1cc(/C=C(\C#N)C(=O)Nc2cccc(C(=O)O)c2)ccc1OCc1ccc(Br)cc1	62*	0	86	4	16	13
O=C(O)CCC(=O)Nc1ccc(N2CCCCCC2)cc1	-16	0	3	99*	1	20
C/C(=N\NC(=O)c1cc(O)ccc1O)c1cccc(NC(=O)c2ccc(Cl)cc2)c1	52	0	90*	64	87*	12
CC(C)(C)c1ccc(NC(=O)CCNC(=O)c2ccco2)cc1	-9	0	0	-1	5	5
O=C(N/N=C/c1ccc(F)cc1)c1cc(-c2ccco2)nc2ccccc12	.	0	90*	-6	51*	-18
O=C(CSCc1ccco1)c1cccs1	10	0	-3	99*	8	29
CCCC[C@H]1COCCS(=O)(=O)N1Cc1ccccc1F	13	0	3	-1	9	-6
Cc1cccc(C(=O)NC(C(=O)Nc2cccc(S(=O)(=O)N3CCCC3)c2)C(C)C)c1 (stereo unspecified)	.	0	.	-5	.	-6
CCN(CC)c1ccc(CNCc2cccs2)cc1	16	0	-3	99*	8	9
CCn1c(SCC(=O)Nc2nc(C)c(C)s2)nnc1-c1cccs1	22	0	10	6	-8	3
O=C(Nc1c2c(nn1-c1ccc(F)cc1)CS(=O)C2)c1ccc2c(c1)OCO2 (stereo unspecified)	11	0	-1	-1	4	-1
COc1ccc2[nH]cc(CCNS(=O)(=O)c3ccccc3)c2c1	4	0	2	95*	2	3
O=[N+]([O-])c1ccc(/C=C/C2=NN(c3ccccc3)C(c3ccco3)C2)cc1 (stereo unspecified)	19	3	23	.	-4	-113
CN(C)/N=C/c1ccc(OC(=O)c2cccc([N+](=O)[O-])c2)cc1	2	0	0	98*	10	19
c1ccc(N2CCN(Cc3ccc4c(c3)OCO4)CC2)nc1	.	0	.	5	.	0
Cc1ccc(C(=O)NC(=O)CSc2nncn2C)cc1	-2	0	-15	1	-2	7
O=C(Nc1ccc(F)c(Cl)c1)C1Cc2c(-c3ccc4c(c3)OCO4)ccnc2O1 (stereo unspecified)	.	.	.	.	.	-10
Cn1cccc1/C=C1\SC(=S)N(NC(=O)c2ccccc2)C1=O	5	0	?	-6	2	-108
CCN(CCNC(=O)c1cc(C)nn1-c1ccccc1)c1ccccc1	3	0	-7	99*	-6	9
Cc1cc(C)cc(NC(=S)NCc2ccc3[nH]c4c(c3c2)CCCC4)c1	-15	0	-2	-9	-2	-34
Nc1c(Cl)ncnc1NCCc1ccc(O)cc1	17	0	3	90*	6	-10
CC1=C(C(=O)N2CCOCC2)CC(CC(=O)NC2CC2)C(=O)N1Cc1ccccc1 (stereo unspecified)	.	.	.	.	.	4
COc1cc(C2C(C#N)=C(SC)NC3=C2C(=O)CCC3)ccc1O (stereo unspecified)	6	0	-1	38	6	18
CCc1cc(SC#N)cc(C)c1NC(=O)CCl	-30	0	-4	98*	0	40*
CNc1c2cccc(C)c2nc2c(C(=O)NCCN(C)C)cccc12	.	.	.	.	.	126
Cc1oc2c(CN3CCC(C)CC3)c(O)ccc2c(=O)c1-c1ccccc1	42	0	2	-41	2	-5
CCN(CC)c1ccc(CN(C(=O)c2cc(OC)c(OC)c(OC)c2)C2CCS(=O)(=O)C2)cc1 (stereo unspecified)	9	0	3	94*	2	8

Screening results deposited in PubChem BioAssay by several laboratories.
